# Screens: PubChem BioAssay, several laboratories
# GAA850 FXN act: FXN promoter activators, primary screen, cell-based, luciferase luminescence, HEK293 lucGAA850. HEK293 lucGAA850 FXN promoter luciferase reporter, 24 h; percent of 10 µM SAHA response. activation, % at 6 µM. 360,000 tested, 0.56% active. AID 540364, 2011;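 active = activation above the average of all compounds screened plus 3 SD, cutoff fixed separately per campaign, cut at about 7.5% in these data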
# HSF1 inhib: HSF1 inhibitors in luciferase reporter cells, primary screen, cell-based, NIH3T3, luminescence | NIH3T3-HGL HSE-luciferase, MG132-induced, luminescence 8 h; hits give low values | activity change, negative = inhibition, % at 7.5 µM (by protocol) | 300,000 tested, 0.77% active;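 active = more than half of replicate wells show activity change below -50%, luminescence cut by over half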;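 also: luciferase reports HSF-1 transcriptional activity via heat shock element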
# AI-2 QS modul: Vibrio harveyi AI-2 quorum sensing modulators, primary screen, JMH597 strain, luminescence/OD600 ratio | activity change, % at 7.5 µM | 300,000 tested, 0.4% active | AID 2094, 2009 | Vibrio harveyi JMH597 AI-2 luminescence/OD600 ratio, 9 h; hits give low values; strain lacks LuxN and CqsS sensors; 0 = neutral-control median; in the data active = activity change below about -75%, passing the limit was not always enough;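 also: luminescence divided by OD600 gain over 9 h not by final OD600 alone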
# SMARCA2 act: SMARCA2 (BRM) function activators, primary screen, cell-based, luminescence, high throughput; activation, % at 9.1 µM; 370,000 tested, 1% active; MG213 cells, MMTV-luciferase reporter, dexamethasone, overnight; in the data active = activation above about 7.8%
# HSP90 refold inh: HSP90 inhibitors, primary screen, cell lysate, luminescence. Heat shock protein HSP 90 (rabbit reticulocyte lysate; luciferase refolding). Rabbit reticulocyte lysate, luciferase refolding luminescence, 3 h. inhibition, % at 5.6 µM. 290,000 tested, 0.91% active;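 active = inhibition above the screen-wide mean plus 3 SD, computed separately per campaign, cut at about 16% in these data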;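 also: inhibitors lower the luminescence because luciferase stays unfolded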
# PG9 Ab binder: binders of HIV-1 gp120 antibody PG9, primary screen, biochemical, TR-FRET; HIV-1 gp120 / PG9 antibody interaction; TR-FRET gp120-PG9 antibody binding; inhibition, % at 6.7 µM; 360,000 tested, 0.43% active; in the data active = inhibition above about 8.5%
# A number is an active result; . = inactive; ? = inconclusive; / = no result given. Shown are actives, neighbours in structure and some others; about 3.4% of the full set was active somewhere.
SMILES,GAA850 FXN act,HSF1 inhib,AI-2 QS modul,SMARCA2 act,HSP90 refold inh,PG9 Ab binder
COC(=O)CC#C[C@H](C)[C@@H](NS(C)(=O)=O)C1CCCCC1,/,/,/,.,/,.
O=C(COC(=O)c1ccc(O)cc1O)Nc1ccc(Cl)cn1,.,.,-83,.,.,.
O=C(Nc1cccc(S(=O)(=O)N2CCOCC2)c1)c1ccccn1,.,-70,.,.,.,.
CCCCOc1ccc(C2C(=O)N(C3CCCCC3)CC(=O)N2CC2CCCO2)cc1 (stereo unspecified),.,-54,.,.,.,.
CC[C@H](NC(=O)[C@@H](Cc1ccccc1)NC(=O)[C@H]1O[C@@H](n2cnc3c(=O)[nH]c(N)nc32)[C@H](O)[C@@H]1O)c1ccccc1,/,/,/,.,/,.
CC(C)c1[nH]nc2c1C(c1cccc(C(F)(F)F)c1)NC2=O (stereo unspecified),/,/,/,.,/,.
Cc1ccc(-c2cc3c(N=O)c4ccccc4c-3n[nH]2)cc1,.,?,.,.,58,.
CCOC(=O)C1=C(CN2CCN(C(=O)c3ccco3)CC2)NC(=O)NC1c1ccccc1 (stereo unspecified),.,.,.,/,.,/
CCc1nnc(NS(=O)(=O)c2ccc(N)cc2)s1,.,.,.,.,.,.
COCCCNC(=O)CC(NS(=O)(=O)c1ccc(C)cc1)c1ccc(OC)cc1 (stereo unspecified),.,-76.9,.,.,.,.
O=C(Nc1ccc(F)cc1)c1nc(S(=O)(=O)Cc2ccccc2)ncc1Cl,.,-85,.,.,.,.
CC(=NN1CCN(c2ccccn2)CC1)c1ccccc1O,/,/,/,.,/,/
COc1cccc(Nc2nc(-c3sc(NC(=O)CC(C)C)nc3C)cs2)c1,.,.,.,.,.,.
CCOC(=O)[C@]12CCCC=C1N(Cc1ccc(OC)cc1)C(=O)[C@@H]2CC(=O)NCCCN1CCCC1=O,/,/,/,.,/,/
O=C(Nc1ccc2nn(-c3ccccc3)nc2c1)c1cccnc1,.,/,.,.,.,.
O=C1C(C=Nc2ccccc2)=C(O)c2ccccc21,.,.,.,.,17,.
O=C(Nc1ccc(CN2CCCCC2)cc1)c1cccc(F)c1,.,.,.,.,.,.
Cc1[nH]c2ccccc2c1C(=O)c1c(N)[nH]c(C(=O)c2ccc(Br)cc2)c1-c1ccc(Br)cc1,/,/,/,.,/,.
CCOC(=O)c1cccc(NC(=O)CCS(=O)(=O)c2ccc(Br)s2)c1,.,-92,.,.,.,.
CC1C(=O)C(C)C(c2ccco2)NC1c1ccco1 (stereo unspecified),.,-64,.,.,.,.
O=C(NCCc1ccc(Cl)cc1)c1cc(S(=O)(=O)N2CCCCC2)c[nH]1,.,.,.,/,38,/
O=C(CNC(=O)c1ccco1)OCc1ccc(Br)cc1,.,.,-76,/,.,/
COc1ccc2nc(SCc3cccc(C)c3)nc(C)c2c1,.,.,.,8.5,.,.
CCOC(=O)C1=C(c2ccccc2)NC(N)=NC1c1ccc(OCc2ccc(C(=O)OC)cc2)cc1 (stereo unspecified),.,.,-92,.,.,.
C#CCNC(=O)C[C@@H]1C(=O)N(CCc2ccc(Cl)cc2)C2=CCCCC[C@]21C(=O)OC,/,/,/,.,/,/
SMILES,GAA850 FXN act,HSF1 inhib,AI-2 QS modul,SMARCA2 act,HSP90 refold inh,PG9 Ab binder
CC(=O)Nc1nc2ccccc2[nH]1,.,.,.,.,.,.
CNC(=O)Cn1nc(C)c2ccccc2c1=O,.,-78,.,.,.,.
CC(C)N1C(=O)CN(C2CCCCCC2)C(=O)C1c1ccccc1F (stereo unspecified),.,-55.5,.,.,.,.
COC(=O)[C@H](C)N(CCc1cn(Cc2ccccc2)nn1)S(=O)(=O)c1ccccc1Br,/,/,/,.,/,/
CN(CC(=O)NCc1cccnc1)S(=O)(=O)c1ccc2c(c1)c(=O)n(C)c(=O)n2C,.,-86,.,.,.,.
Cc1ccc(N2C(=O)c3ccccc3C2O)nc1 (stereo unspecified),/,.,.,/,33,/
CC(=O)c1cccc(NC(=O)C2CC(=O)N(CCc3ccccc3)C2)c1 (stereo unspecified),.,-59,.,.,.,.
COc1ccc(C2=[N+]([O-])C(C)(C)C(c3ccccc3)=N2)cc1,.,.,.,.,.,.
C[C@@H]1ON(C)[C@H]2C[C@H]3c4cc(-c5ccc(F)cc5)ccc4CCN3C[C@@H]12,/,/,/,.,/,.
CN1CCc2c(sc3c2c(=O)n(-c2ccc(Cl)cc2)c2nncn32)C1,.,-55,.,.,.,.
CCOc1ccccc1CNCCNC(=O)c1nonc1N,.,.,.,.,16,.
Cc1ccccc1OCC(=O)Nc1ccc2c(c1)C(=O)N(CCC(=O)O)C2=O,.,-51,.,.,.,.
CO[C@H]1C=CO[C@@]2(C)Oc3c(C)c(O)c4c(O)c(c(C=NN5CCN(C)CC5)c(O)c4c3C2=O)NC(=O)C(C)=CC=C[C@H](C)[C@H](O)[C@@H](C)[C@@H](O)[C@@H](C)[C@H](OC(C)=O)[C@@H]1C,.,.,-119.1,.,.,.
COc1cc2ccccc2cc1C(=O)Nc1ccc(N2CCN(C(=O)C(C)C)CC2)cc1,.,.,.,.,.,.
CCn1cc(S(=O)(=O)Nc2ccc3c(c2)OCCO3)cn1,.,-81,.,.,.,.
S=C1SCN(Cc2ccccc2)CN1Cc1ccccc1,.,.,.,.,.,.
CN1CCc2c(sc3c2C(=O)NC(c2ccc(-c4ccc(Cl)cc4)o2)N3)C1 (stereo unspecified),.,-86,.,.,.,.
CC(NS(=O)(=O)c1cccc(Cl)c1F)[C@H](O)c1ccccc1 (stereo partly specified),.,/,/,.,/,.
COC(=O)c1ccc2nc(-c3ccc(C#N)cc3)c(Cc3cccc(F)c3)n2c1,/,/,/,.,/,.
